Data from ChEMBL document CHEMBL1201862, “PubChem BioAssay data set” (2004).

Assay: M. tuberculosis growth inhibition, dose response, 7H9 media, purified and synthesized compounds, set 6 (AID 504897); call rule not given here
Format: functional
With `NC(=O)c1cnccn1` the IC90 was > 100 µM (active). With `Cc1[nH]c2ccccc2c1C(=O)COC(=O)c1ccc([N+](=O)[O-])s1` the IC90 was > 67.8 µM (active). With `COC(=O)c1ccc(CNc2c(N3CCCC3)c(=O)c2=O)cc1` the IC90 was > 100 µM (active). For `O=C(CSc1ccccn1)NC1CCCCC1`, the IC90 was > 100 µM (active). In the case of `CCCc1cc(C(N)=S)ccn1`, the IC90 is reported as > 100 µM (active).
